DAX1 inh-1 – DAX1 (NR0B1) inhibitors on StAR promoter, primary screen, cell-based, luminescence, SF-1 (NR5A1), full-length DAX-1; hit rate 1.1% among 370,000; HEK293T StAR-luciferase reporter, SF-1/DAX-1 repression relief; inhibition, % at 6.8 µM; AID 652010, 2013;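 active = inhibition above the mean over all tested compounds plus 3 SD, cut at about 3.6% in these data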;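 also: 0% = DAX-1 cells with DMSO and 100% = cells lacking DAX-1 with DMSO; higher inhibition means more luminescence from relief of DAX-1 repression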
hgDAF-12 ag – H. glycines DAF-12 receptor agonists, primary screen, cell-based, luminescence, HEK293, GAL4 fusion, UAS-luciferase | hit rate 1.8% among 370,000 | activation, % at 6.8 µM | HEK293 GAL4-hgDAF12 UAS-luciferase reporter, agonist luminescence; normalized to butyrate control | Nuclear hormone receptor DAF-12 (Heterodera glycines), GAL4 fusion;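 active = activation above a cutoff set at the mean of all screened compounds plus 3 SD, cut at about 10% in these data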;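 also: 0% = DMSO wells and 100% = sodium butyrate wells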
ssDAF12 agonist – S. stercoralis DAF-12 nuclear receptor activators, primary screen, cell-based, luminescence, HEK293, GRIP1 co-expression, lit1-tk-luc | HEK293 ssDAF-12/GRIP1 lit1-tk-luc reporter; % of 3 µM dafachronic acid response | activation, % at 6.8 µM | AID 652126, 2013 | hit rate 1% among 370,000 | Nuclear hormone receptor DAF-12 (Strongyloides stercoralis);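 active = activation above the mean over all tested compounds plus 3 SD, cut at about 0.9% in these data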;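 also: 0% = DMSO-only wells and 100% = 3 µM delta7-dafachronic acid wells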
hcDAF12 agonist – H. contortus DAF-12 nuclear receptor activators, primary screen, cell-based, luminescence, HEK293, lit1-tk-luc reporter; HEK293 hcDAF-12 lit1-tk-luc reporter; 0% DMSO, 100% Δ7-dafachronic acid; activation, % at 6.8 µM; hit rate 1.4% among 370,000;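 active = activation above the mean of all tested compounds plus 3 SD, cut at about 5.5% in these data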;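 also: 100% = response to 3 µM Δ7-dafachronic acid high control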
DAX1 inh-2 – DAX1 (NR0B1) inhibitors, primary screen, cell-based, HEK293, Gal4-DAX1, luciferase luminescence. AID 504766, 2011. HEK293 Gal4-DAX1 luciferase reporter. Nuclear receptor subfamily 0 group B member 1 (Homo sapiens), P51843. inhibition, % at 6.75 µM. hit rate 0.99% among 340,000;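 active = inhibition above the mean over all tested compounds plus 3 SD, cut at about 4.2% in these data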;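 also: 0% = DAX1-transfected cells with DMSO and 100% = empty-vector control cells with DMSO; inhibition shows as a rise in luminescence from relieved DAX1 repression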
Target sequence (P51843 207-470 limits assumed): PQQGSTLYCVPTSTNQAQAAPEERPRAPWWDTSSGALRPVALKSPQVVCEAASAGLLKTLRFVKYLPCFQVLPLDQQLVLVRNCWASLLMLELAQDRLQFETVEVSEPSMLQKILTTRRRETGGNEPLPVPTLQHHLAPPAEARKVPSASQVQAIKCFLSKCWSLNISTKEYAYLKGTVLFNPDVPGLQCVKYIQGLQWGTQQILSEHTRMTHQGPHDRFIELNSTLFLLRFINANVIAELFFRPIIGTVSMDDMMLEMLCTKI
SMARCA2 act – SMARCA2 (BRM) function activators, primary screen, cell-based, luminescence, high throughput. MG213 cells, MMTV-luciferase reporter, dexamethasone, overnight. activation, % at 9.1 µM. hit rate 1% among 370,000. AID 652017, 2013; in the data active = activation above about 7.8%;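 also: 0% = vehicle wells and 100% = reference activator wells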
Active calls of the source: *; . = not tested or not shown. A selection: hits, their analogues and other compounds. The true share with any hit is near 4.8%.

SMILES	DAX1 inh-1	hgDAF-12 ag	ssDAF12 agonist	hcDAF12 agonist	DAX1 inh-2	SMARCA2 act
COC(=O)C(Cc1ccccc1)NC(=O)c1cccc(S(=O)(=O)N(C)C)c1 (centres undefined)	-0.1	-0.5	-1.4	-1.2	4.4*	-1.6
CCOc1ccc(NC(=S)NCCCc2ccccc2)cc1	-0.4	1.7	-1.4	0.3	0.2	-1.2
COc1cc(C)ccc1OCc1cc(C(=O)N2CCC(c3ccc(F)cc3)C2)no1 (centres undefined)	1.4	12.5*	0.8	5.1	2.8	7.0
COc1ccc(NC(=O)CSc2nc3c([nH]c4ccccc43)c(=O)n2C)c(OC)c1	1.1	0.9	0.9*	4.6	1.4	-1.3
CN(C)CCCNC(=O)CC1C[C@H](C(=O)N2CCCCC2)[C@@]2(CCc3ccccc3)c3[nH]c4ccccc4c3CCN2C1=O (some centres undefined)	3.9*	0.8	-1.0	1.4	-0.1	1.6
O=C(NCC(c1cccs1)N1CCOCC1)C1CCN(S(=O)(=O)c2cc(Cl)ccc2Cl)CC1 (centres undefined)	-0.7	2.9	-1.3	-1.3	0.2	0.0
Cc1ccccc1-c1nc2cc(NC(=O)C3CC3)ccc2o1	2.3	11.4*	0.2	4.7	1.4	5.1
CN=c1scc(-c2ccccc2F)n1/N=C/c1ccc[nH]1	-4.5	-22.9	-3.3	-8.3	-4.5	-13.8
O=C(NCCCc1ccccc1)C(=O)NCC1OCCN1S(=O)(=O)c1ccc(F)cc1 (centres undefined)	-3.1	-2.0	-1.1	-4.4	-0.6	-3.1
COc1ccc(/C=C/C(=O)Nc2cccc(S(=O)(=O)N3CCCC3)c2)cc1OC	-3.5	-3.7	-2.1	-3.7	-1.8	-0.8
O=C(NCCN1CCCCC1)Nc1ccc([N+](=O)[O-])cc1	-0.5	-0.2	-1.2	-0.2	8.7*	-1.4
CC(C)c1ccc(NC(=S)N2CCN(C)CC2)cc1	1.5	2.2	-0.3	-1.4	0.7	5.2
COCc1cc(C)[nH]c(=O)c1C(=O)NC12CC3CC(CC(C3)C1)C2	-0.4	-2.8	-1.6	-0.4	0.8	-1.1
CSc1ccccc1NC(=O)c1ccccc1	0.3	6.7	-1.3	-0.1	1.1	0.7
COc1ccc2nc(/N=C/c3c(C)[nH]n(-c4ccc(C)cc4)c3=O)sc2c1	1.7	5.4	0.1	5.6*	0.0	-2.7
O=C(COC(=O)c1ccc(S(=O)(=O)N2CCCC2)cc1)NCc1ccc(Cl)cc1	-0.9	-0.1	-0.9	-1.3	1.4	-2.2
Cc1ccc(-n2ncc3c(SCc4ccccc4)ncnc32)cc1	2.2	12.5*	-0.3	6.5*	1.4	2.4
CC1=C(C(=O)N(C)C)CC(CC(=O)NCCc2ccccn2)C(=O)N1CCCN1CCCC1=O (centres undefined)	0.6	-0.5	-1.1	-0.4	1.0	-1.6
Cc1cc(C(=O)Nc2cccc3cccnc23)ccc1[N+](=O)[O-]	-0.2	3.8	0.4	5.9*	0.3	-0.5
CCOC(=O)N1CCN(c2c(Nc3ccc4c(c3)OCCO4)c(=O)c2=O)CC1	-0.1	-1.0	-0.6	-1.1	0.0	-0.8
CC(=O)Oc1cccc(C(=O)Nc2ccc(NC(=O)c3cccs3)cc2)c1	4.5*	5.2	-0.5	0.1	-0.6	2.7
O=C1c2ccccc2C(=O)c2c(O)c(O)cc(O)c21	-0.2	5.2	0.2	1.9	-0.7	-0.4
CCOC(=O)/C(C#N)=C/C1=C(N2CCOCC2)C(C)(C)OCC1	0.7	-0.2	-1.2	0.0	4.3*	-2.6
Cc1cc(C)nc(Nc2n[nH]c(-c3ccccc3C)n2)n1	2.2	6.2	-1.0	-0.2	4.6*	5.9
COC(=O)[C@H](Cc1ccccc1)N(C)S(=O)(=O)c1cccc(S(=O)(=O)N(C)[C@@H](Cc2ccccc2)C(=O)OC)c1	-0.4	-3.5	-1.5	-1.8	-1.1	-1.4
SMILES	DAX1 inh-1	hgDAF-12 ag	ssDAF12 agonist	hcDAF12 agonist	DAX1 inh-2	SMARCA2 act
CSc1ccc(/C=C(\NC(=O)c2ccccc2)C(=O)NCCN2CCOCC2)cc1	-0.1	-0.2	-0.6	-0.8	5.2*	-1.9
COc1cccc(CNC(=O)[C@@H]2CCCN2C(=O)[C@H]2CCCCN2C(=O)c2ccc(Cl)cc2)c1	-0.9	-1.3	-1.8	-0.9	.	-7.5
Cc1cc(C(=O)Nc2ccccc2N2CCOCC2)ccc1[N+](=O)[O-]	0.4	-0.6	-1.1	-1.4	-0.1	4.2
C=Cn1ccnc1CC(O)c1ccc(OC)cc1 (centres undefined)	0.5	-2.0	-1.3	-0.5	5.8*	3.1
O=C(O)c1ccc(N/N=C/c2ccc(-c3cc(Cl)ccc3Cl)o2)cc1	2.5	1.7	-1.3	0.3	-1.6	-0.2
CCOC(=O)Cn1c(=O)oc2cc(S(=O)(=O)N3CCn4c3nc3ccccc34)ccc21	0.1	3.1	-1.4	-0.9	0.6	-1.4
CCSc1nnc(NC(=O)c2cccnc2Cl)s1	1.2	3.5	-0.7	-0.4	0.0	3.1
S=C(Nc1ccccc1)Nc1ccc(Br)cc1	-0.6	1.2	-1.3	-1.4	5.7*	-2.6
Cc1cccc(OCC(=O)N(Cc2cccs2)C2CCS(=O)(=O)C2)c1 (centres undefined)	-0.1	-2.7	-1.4	-1.1	2.4	-2.6
OC(COc1ccc2ccccc2c1Cl)CN1CCOCC1 (centres undefined)	1.9	11.5*	-0.6	1.3	1.9	5.4
O=C(N/N=C/c1cccnc1)c1cc(-c2ccc(Cl)cc2)nc2ccccc12	-0.1	2.8	-1.3	1.1	5.6*	-4.4
O=C(NC(=S)N1CCN(c2nc(-c3ccccc3)cs2)CC1)c1cncc(Br)c1	-1.1	-0.5	-1.6	0.0	0.7	9.8*
CC(OC(=O)CCNS(=O)(=O)c1cccs1)C(=O)Nc1ccc(S(N)(=O)=O)cc1 (centres undefined)	0.0	-0.3	-0.9	-0.3	1.6	-0.6
Cc1cc(C)cc(Nc2ncc3c(n2)CCCC3=O)c1	3.9*	10.1	0.0	4.7	-0.5	0.7
NC(=O)CN1CCN(CCN2C(=O)c3cccc4cccc(c34)C2=O)CC1	0.1	2.6	-0.4	0.3	0.6	1.1
Cc1ccc(OCC(=O)NC2=NCCS2)cc1	0.1	2.0	-0.8	-0.7	4.7*	3.4
CC1CCN(S(=O)(=O)c2ccc(C(=O)Nc3ccccc3-c3nc4ccccc4[nH]3)cc2)CC1	0.2	-0.2	-0.6	2.6	0.8	9.7*
CCN(CC(N)=O)S(=O)(=O)c1ccc(F)cc1	0.5	0.3	-1.4	-1.6	-0.7	-6.1
